{"source": "PubChem BioAssay AID651813", "about": "(National Center for Advancing Translational Sciences (NCATS), 2012)", "note": "About 1,100 (52%) of roughly 2,100 compounds were called active. About 27% were inconclusive and are not listed. The set was probably picked from earlier hits. This is one part of the list. Values without a mark were called inactive. The call rests on the fitted dose curve; in most records, active means well fitted inhibition curve with a large enough effect; inconclusive means small, poorly fitted or top-dose-only effect; inactive means no such curve, though single readings can be large or run the other way."}
{"target": "DNA dC->dU-editing enzyme APOBEC-3G (Homo sapiens) (UniProt Q9HC16)", "sequence (Q9HC16 whole entry, looked up)": "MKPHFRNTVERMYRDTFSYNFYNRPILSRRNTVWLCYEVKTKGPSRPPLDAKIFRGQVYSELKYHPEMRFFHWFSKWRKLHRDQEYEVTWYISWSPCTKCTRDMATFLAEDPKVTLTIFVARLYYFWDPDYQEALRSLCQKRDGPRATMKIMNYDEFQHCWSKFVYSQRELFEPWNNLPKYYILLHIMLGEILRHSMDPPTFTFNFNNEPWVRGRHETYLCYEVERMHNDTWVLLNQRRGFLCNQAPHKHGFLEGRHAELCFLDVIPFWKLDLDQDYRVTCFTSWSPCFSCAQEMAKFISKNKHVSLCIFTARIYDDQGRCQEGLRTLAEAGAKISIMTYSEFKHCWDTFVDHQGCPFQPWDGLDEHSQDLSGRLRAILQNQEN", "experiment": "qHTS for inhibitors of Vif-A3G interactions: Cherry picks counterscreen;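 further: hits raise yellow fluorescence by blocking Vif-driven A3G-eYFP degradation; nearly all actives have a fitted effect of over 70% in size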; further: potency means the concentration at half of the fitted maximal effect;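 on max response: max response given as percent of control signal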", "conditions": "HeLa A3G-eYFP + Vif (tagged APOBEC3G with the HIV-1 protein that degrades it), eYFP fluorescence, 24 h", "summary_of_the_method": "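Readout is eYFP fluorescence (488 nm excitation, 500-530 nm emission) measured on Acumen Explorer after 24 h compound exposure, several concentrations, at 37 deg C. Cells: HeLa stably co-expressing Vif and C-terminally eYFP-tagged A3G; MG132 positive control.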", "units": {"max response": "%"}}
{"molecule": "CCOC(=O)/C(=C/C1=CC(=C/N(C)C)/C(=O)O1)C(C)=O", "max response": 1.47}
{"molecule": "C=CCn1c(O)c(N=NC(=O)CNC(=O)c2ccco2)c2ccccc21", "Potency": "12.5 µM (active)"}
{"molecule": "COc1ccc(-c2cc(-c3nnc(COC(=O)c4ccncc4)o3)c3ccccc3n2)cc1OC", "max response": -0.16}
{"molecule": "O=C(OCCC12CC3CC(CC(C3)C1)C2)c1ccc(NCc2cc(O)ccc2O)cc1", "max response": 25.7}
{"molecule": "COc1cccc(-c2ccc3c(N)c(C(=O)c4ccc(Cl)cc4)sc3n2)c1", "Potency": "20.6 µM (active)"}
{"molecule": "Cc1ccc(NC(=S)N=Nc2c(O)n(C)c3ccc(S(=O)(=O)N4CCOCC4)cc23)cc1", "max response": 0.754}
{"molecule": "COc1cc(C(=O)OCC(=O)Nc2ccc(N3CCOCC3)cc2)ccc1OCC(C)C", "max response": 8.76}
{"molecule": "Cc1c(Cl)cccc1-c1ccc(/C=C(\\C#N)c2nc3ccccc3[nH]2)o1", "Potency": "10.3 µM (active)"}
{"molecule": "Fc1ccccc1Nc1nc2ccccc2n2nnnc12", "Potency": "20.6 µM (active)"}
{"molecule": "Cc1ccc(NC(=S)Nc2ccccn2)c(C)c1", "max response": -5.64}
{"molecule": "Nc1ccc(/C=C/c2cc(Cl)nc3ccccc23)cc1", "Potency": "20.6 µM (active)"}
{"molecule": "COc1ccccc1NS(=O)(=O)c1cc([N+](=O)[O-])ccc1N/N=C/c1c(C)[nH]c2ccccc12", "Potency": "2.8 µM (active)"}
{"molecule": "CC(=O)c1cccc(-c2ccnc3c2CC(C(=O)NCC2CCOCC2)O3)c1", "note": "(centres undefined)", "Potency": "5.59 µM (active)"}
{"molecule": "Cc1nonc1NC(=O)CSc1nc2c(C)cccc2cc1C#N", "Potency": "20.6 µM (active)"}
{"molecule": "Cc1cc(C)cc(NC(=O)/C=C/c2ccc([N+](=O)[O-])s2)c1", "Potency": "13 µM (active)"}
{"molecule": "O=C1[C@@H]2[C@@H](CN3CN(c4ccccc4)N=C(c4ccccc4)[C@@]23c2ccccc2)C(=O)N1c1ccccc1", "max response": 3.63}
{"molecule": "CCN(CC)c1ccc(/C=C/c2ccccn2)cc1", "Potency": "16.4 µM (active)"}
{"molecule": "COc1ccc2c(Cl)c(C(=O)N/N=C3\\CCCC(=O)C3)sc2c1", "Potency": "12.5 µM (active)"}
{"molecule": "COc1cccc(N2CC(O)=C(c3nc4ccccc4s3)C2=N)c1", "Potency": "7.9 µM (active)"}
{"molecule": "N#CC1=C(S)N(c2ccc(F)cc2)C2(CCCCC2)NC1=O", "max response": 4.28}
{"molecule": "Cc1ccc(-c2nc3sc(C#N)c(N)n3c(=O)c2C#N)cc1", "Potency": "25.9 µM (active)"}
{"molecule": "Cn1c(/C=C/c2ccc([N+](=O)[O-])o2)nc2ccccc2c1=O", "Potency": "14.6 µM (active)"}
{"molecule": "C=CCNC(=O)C(C#N)c1nc2ccccc2nc1N1CCN(Cc2ccccc2)CC1", "note": "(centres undefined)", "max response": -10.2}
{"molecule": "CCN(CC)c1ccc(/C=c2/sc3nnc(-c4ccccc4C)n3c2=O)cc1", "Potency": "23.1 µM (active)"}
{"molecule": "COc1ccc(-c2csc(NC(=S)NC(=O)/C=C/c3ccco3)n2)cc1Br", "Potency": "3.14 µM (active)"}
{"molecule": "CC1(C)Cc2ccccc2C2CC(O)C(=O)N21", "note": "(centres undefined)", "Potency": "20.6 µM (active)"}
{"molecule": "c1ccc2[nH]c(NN=C3CCCCCC3)nc2c1", "max response": 0.674}
{"molecule": "Cn1nnc2c[n+](CC(=O)c3ccc(Cl)cc3)cc(Br)c21", "Potency": "19.8 µM (active)"}
{"molecule": "CCN(CC)c1ccc(/C=C2\\C(=N)N3N=C(CC(=O)N4CCOCC4)SC3=NC2=O)cc1", "Potency": "1.58 µM (active)"}
{"molecule": "CN(C)c1ccc(/C=C/C(=O)c2ccc(O)cc2)cc1", "max response": 57}
{"molecule": "O=C(COc1ccc(C(=O)c2ccccc2)cc1)NCc1ccc(F)cc1", "Potency": "2.5 µM (active)"}
{"molecule": "Cc1ccc(-n2c(=O)c3ccc(C(=O)NCc4ccccc4Cl)cc3n(CC(=O)Nc3cccc(Cl)c3)c2=O)cc1", "max response": -24}
{"molecule": "COc1ccc2nc(SCC(=O)N3CC(=O)Nc4ccccc43)c(C#N)cc2c1", "Potency": "18.4 µM (active)"}
{"molecule": "Cc1ccc(N=C2NC(=O)CC(C(=O)Nc3ccc4c(c3)OCO4)S2)cc1", "note": "(centres undefined)", "max response": -13.3}
{"molecule": "CC(=O)Nc1cccc(-c2ccnc3c2CC(C(=O)Nc2ccc4c(c2)OCO4)O3)c1", "note": "(centres undefined)", "Potency": "1.25 µM (active)"}
{"molecule": "O=C(O)CSc1cc(NS(=O)(=O)c2cccc([N+](=O)[O-])c2)c2ccccc2c1O", "max response": -17.9}
{"molecule": "CC(OC(=O)/C(C#N)=C/c1ccc(N(C)C)cc1)C(=O)N(C)Cc1ccccc1", "note": "(centres undefined)", "Potency": "23.1 µM (active)"}
{"molecule": "CC1CCN(C(=O)C(C)Sc2nc(-c3ccccc3)cc(C(F)(F)F)n2)CC1", "note": "(centres undefined)", "max response": 2.38}
{"molecule": "COc1ccc(/C=C(/C(=O)c2cccs2)N2C=CC=CC2=C(C#N)C#N)cc1", "Potency": "15.8 µM (active)"}
{"molecule": "Cc1cc(N(C)C)c(C)cc1/C=C/c1ccnc2ccccc12", "Potency": "10.3 µM (active)"}
{"molecule": "COc1ccc(C(=O)/C=C2/c3ccccc3CC(C)(C)N2C)cc1", "Potency": "12.5 µM (active)"}
{"molecule": "CS(=O)(=O)Nc1ccc(C2=NN(S(=O)(=O)c3ccccc3)C(c3cccs3)C2)cc1", "note": "(centres undefined)", "Potency": "20.6 µM (active)"}
{"molecule": "COc1cc(-c2cnc3c(NC(C)=O)cc(-c4ccccc4CN(C)C)cn23)cc(OC)c1OC", "Potency": "14 µM (active)"}
{"molecule": "Cc1ccc(Cl)cc1NC(=O)Nc1cn(CC(C)C)c(=O)c2ccccc12", "max response": 10.5}
{"molecule": "COc1ccc(C2=NOC(C(=O)NCc3ccc(F)cc3)C2)cc1OC", "note": "(centres undefined)", "Potency": "1.12 µM (active)"}
{"molecule": "CCCN1C=CC(=CC=C(C#N)C#N)C=C1", "Potency": "9.94 µM (active)"}
{"molecule": "Cc1csc(NC(=O)CCC(=O)N(CC(=O)NC2CCCC2)Cc2ccccc2)n1", "max response": -14.8}
{"molecule": "O=C(NCc1ccco1)C1Cc2c(-c3cccc(F)c3)ccnc2O1", "note": "(centres undefined)", "Potency": "5.59 µM (active)"}
{"molecule": "Cc1ccc(NC(=O)CSc2ccccc2NC(=O)c2cccc(Cl)c2)cc1Cl", "max response": 5.07}
{"molecule": "CC1(C)CCN2CCC(C)(C)c3c(O)ccc1c32", "Potency": "5.59 µM (active)"}
{"molecule": "CN1C(=O)N(C)c2ccc(C=O)c3cccc1c23", "max response": 1.02}
{"molecule": "Cc1ccc(S(=O)(=O)CCSc2nc(C)cc(C(F)(F)F)c2C#N)cc1", "Potency": "17.7 µM (active)"}
{"molecule": "N#CC1=C(N)Oc2cc(N)ccc2C1c1ccccc1F", "note": "(centres undefined)", "Potency": "9.94 µM (active)"}
{"molecule": "S=C(NCCSCc1ccc(Cl)cc1)Nc1ccccc1", "max response": -13.3}
{"molecule": "COc1ccccc1-c1cc(C(=O)NN)[nH]n1", "max response": 14.5}
{"molecule": "O=C(Cc1ccccc1)NCc1ccc(-n2cccc2)cc1", "Potency": "1.4 µM (active)"}
{"molecule": "O=C1NC(c2ccc(Br)cc2)Nc2ccccc21", "note": "(centres undefined)", "Potency": "17.7 µM (active)"}
{"molecule": "COc1cccc(C2=CC(c3ccccc3)n3nnnc3N2)c1", "note": "(centres undefined)", "Potency": "8.86 µM (active)"}
{"molecule": "Nc1c(C(=O)N/N=C/c2ccccc2Cl)oc2nc(-c3ccccc3)cc(-c3ccco3)c12", "Potency": "2.91 µM (active)"}
{"molecule": "COc1ccc2oc(-c3ccccc3[N+](=O)[O-])cc(=O)c2c1", "Potency": "5.59 µM (active)"}
{"molecule": "N#C/C=C/N1CCN(C(=O)c2ccco2)CC1", "max response": -14.7}
{"molecule": "Cc1ccc(N2C(=O)CS/C2=C(\\C(Cl)=C(Cl)Cl)[N+](=O)[O-])cc1", "max response": 1.1}
{"molecule": "CC(=O)Nc1ccc(CC(=O)NCCC(c2ccccc2)c2ccccc2)cc1", "Potency": "15.8 µM (active)"}
{"molecule": "CN(NC(=O)c1ccccc1)c1nc2ccccc2nc1C(F)(F)F", "Potency": "3.53 µM (active)"}
{"molecule": "COCCNC(=S)N/N=C(\\C)c1ccccc1O", "max response": 6.88}
{"molecule": "CC[n+]1c(/C=C/N(C)c2ccccc2)oc2ccc(F)cc21", "Potency": "14 µM (active)"}
{"molecule": "CCOC(=O)c1c(-c2ccc(OC)cc2)csc1/N=C/C1C(=O)CCCC1=O", "max response": -18.7}
{"molecule": "Cc1cc(NC(=O)/C(C#N)=C\\c2ccc(-c3ccc(SC(F)F)cc3)o2)n(-c2ccccc2)n1", "Potency": "2.59 µM (active)"}
{"molecule": "Cc1nc(NC(=O)/C=C/c2ccco2)sc1C", "Potency": "6.27 µM (active)"}
